Hits are enriched below; roughly 2.8% of the tested compounds scored in any of these assays.
PTHR1 agonist = PTHR1 (human) receptor agonism. HEK293 GP2 PTHR1 cells, GloSensor cAMP luminescence, 1 h. Potency, µM (top dose mostly 115 µM), inactives show at the highest dose activation, usual class: activators. Q03431. AID 743266. hit rate 0.075% among 410,000; further: potency means the concentration at half of the fitted maximal effect; nearly all actives have a fitted effect of over 55% in size
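HEK-293-derived GP2 cells expressing PTHR1 and a GloSensor cAMP reporter, 3,000/well, plated overnight, given luciferin plus IBMX (each 0.5 mM as added) for 1 h at 37 °C, then compound for 1 h at 37 °C. Luminescence was read after 15 min at room temperature.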
MBNL1 CUG block = inhibitors of human MBNL1 binding to CUG repeat RNA; TR-FRET MBNL1-His/biotin-(CUG)12 binding, 665/545 ratio; Potency, µM (series often up to 57.5 µM), without a hit: at the top dose activity change, negative = inhibition, usual class: inhibitors; hit rate 0.036% among 280,000; active means well fitted inhibition curve with a large enough effect in the signal ratio, with a control signal flat, not every such curve was filed as active; inconclusive means small, poorly fitted or top-dose-only effect, or effect the other way, or a change in a side signal; inactive means no such curve, though single readings can be large or run the other way; the % refers to the signal ratio; further: potency means the concentration at half of the fitted maximal effect; on the % scale 0 is the no-effect control and ±100 the full control effect
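His-tagged MBNL1 binding to biotinylated (CUG)12 RNA was measured by TR-FRET using terbium anti-His antibody (0.055 ng/ul final) and streptavidin-XL665 (5 nM final). Compounds were titrated 92 nM to 58 uM; 60 min at room temperature.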
D3 antag = D3 dopamine receptor (human) antagonism; max response, negative = inhibition, %; hit rate 2.5% among 360,000; D3R cells, DiscoveRx beta-arrestin luminescence, antagonist mode; hits give low values; in the data active means max response below about -50%; inconclusive means no clear call, values can overlap the other calls; further: on the % scale 0 is the no-effect control and ±100 the full control effect
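Cells expressing the human receptor were seeded at 1500 cells/well, incubated overnight at 37 degrees C in 5% CO2, then exposed to library compounds with dopamine controls for 90 minutes at 37 degrees C before luminescent detection.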
CBFb-RUNX1 inh = CBF-beta/RUNX1 interaction disruption. Q01196+Q13951. 230,000 tested, under 10 active. AID 1477. AlphaScreen CBFb-His/RUNX1-biotin binding, biochemical. Potency, µM (series often up to 59.8 µM), for inactives: top-dose activity, negative = inhibition, usual class: inhibitors; further: % of control where 0% means no effect
Target sequence (Q01196 whole entry, looked up): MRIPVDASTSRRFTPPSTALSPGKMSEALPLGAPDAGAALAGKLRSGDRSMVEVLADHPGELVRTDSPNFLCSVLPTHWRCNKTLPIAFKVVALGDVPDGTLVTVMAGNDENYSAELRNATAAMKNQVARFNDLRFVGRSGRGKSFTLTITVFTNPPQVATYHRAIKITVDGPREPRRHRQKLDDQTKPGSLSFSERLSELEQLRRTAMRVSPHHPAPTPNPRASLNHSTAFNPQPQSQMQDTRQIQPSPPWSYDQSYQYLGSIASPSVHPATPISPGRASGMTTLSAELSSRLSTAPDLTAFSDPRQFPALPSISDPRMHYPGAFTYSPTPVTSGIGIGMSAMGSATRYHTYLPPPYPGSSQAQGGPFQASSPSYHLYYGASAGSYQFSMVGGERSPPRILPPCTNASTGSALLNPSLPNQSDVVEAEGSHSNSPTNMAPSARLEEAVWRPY
Target sequence (Q13951 whole entry, looked up): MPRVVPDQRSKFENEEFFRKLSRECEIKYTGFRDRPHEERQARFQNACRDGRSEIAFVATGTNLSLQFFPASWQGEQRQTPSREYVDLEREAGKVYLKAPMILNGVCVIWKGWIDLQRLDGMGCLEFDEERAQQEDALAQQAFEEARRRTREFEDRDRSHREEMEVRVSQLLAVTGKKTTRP
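CBF-beta (His) and RUNX1 (biotin), 30 nM each; 20 min preassociation; + compound, 15 min; + beads 50 ng each (Ni, streptavidin), 90 min; RT; AlphaScreen read.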
DRD3 agonist = activates the human D3 dopamine receptor | D3R DiscoveRx beta-arrestin cells, luminescence, 90 min | max activation, % | hit rate 0.58% among 410,000; in the data active means max activation above about 30%; further: 0% is about no effect
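Cells at 1500/well, incubated overnight, then treated with pinned compounds (dopamine as control) for 90 min at 37 degrees C. DiscoveRx reagent added for 30 - 60 minutes at room temperature; luminescence read.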
a7 integrin act = activators of alpha7 integrin expression for muscular dystrophy. Potency, µM (series often up to 38.3 µM), for the others: at the top dose activation, most hits filed as activators. AID 624291. hit rate 0.064% among 350,000. alpha7betagal myoblasts, beta-gal FDG fluorescence, 48 h;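 further: potency means the concentration at half of the fitted maximal effect; 100% = response of the positive control SU9516; nearly all actives have a fitted effect of over 60% in size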
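alpha7betagal+/- myoblasts (passage 13, 250/well) treated 48 h at 37C with compounds at 1:260 dilution of DMSO stock. Lysed, then beta-galactosidase activity read as FDG fluorescence (ex 480/em 540) after 30 min, with pre-read for autofluorescence.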
Starred values were filed as active, the others as inactive; i = inactive; ? = inconclusive; · = not tested or not shown; ! = a repeat was not active; [ ] = remark or other dose. Unless noted, the call rests on the fitted dose curve; in most records, active means well fitted curve in the direction sought with a large enough effect; inconclusive means small, poorly fitted or top-dose-only effect, or another doubt; inactive means no such curve, though single readings can be large; an effect the other way counts as inactive or inconclusive.

SMILES | PTHR1 agonist | MBNL1 CUG block | D3 antag | CBFb-RUNX1 inh | DRD3 agonist | a7 integrin act
O=C(NCc1cccc(F)c1)C1CCN(c2nc3ccccc3nc2C(F)(F)F)CC1 | -4% | · | · | · | -12 | ·
CC(c1nc2ccccc2o1)N1C(=O)c2ccccc2C1=O (stereo not drawn) | -7% | 0% | -53* | 8% | 12 | -12%
CCNc1c(C(=O)O)ccc2c1C(=O)c1ccccc1C2=O | i | 7% | ? | -5% | -14 | 28%
COc1ccc(N2CCN(S(=O)(=O)CCNC(=O)c3ccc(OC(C)C)cc3)CC2)cc1 | i | · | · | · | 3 | ·
Cc1cc(C)n(CC(=O)N/N=C/c2cc(Br)cc([N+](=O)[O-])c2O)n1 | i | 2% | -66* | 3% | -12 | -9%
Cc1nn(Cc2ccccc2Cl)c2sc(C(=O)Nc3nccs3)cc12 | i | 89% | -9 | 6% | 32* | -15%
Cc1ccc(NC(=O)NCCN2CCCCC2)cc1 | i | -10% | -17 | · | -22 | -1%
Cc1c(C(=O)NCc2ccccc2Cl)sc2nc3n(c(=O)c12)CCCC3 | -14% | · | · | · | 5 | ·
COc1ccc(CCNC(=O)Cc2c(C)c3ccc(O)c(C)c3oc2=O)cc1OC | i | · | · | · | 38* | ·
O=C(Nc1ccc(F)cc1)Nc1nnc([C@@H]2C[C@H](O)[C@@H](CO)O2)s1 | -10% | · | -4 | · | 62* | ·
COc1cccc(Nc2nc3ccccc3nc2NS(=O)(=O)c2ccc(NC(C)=O)cc2)c1 | -25% | 3% | -28 | · | -7 | 3%
CC12CCC(=O)N1C(C(=O)Nc1nccs1)CS2 (stereo not drawn) | i | · | 8 | · | 79* | 1%
CC(Nc1ccc(Br)cn1)c1cc(Cl)ccc1O (stereo not drawn) | -50% | -9% | 5 | 18% | -1 | ?
CC(=O)C1=C(O)C(=O)N(Cc2cccnc2)C1c1ccc(C)cc1 (stereo not drawn) | · | 7% | · | 0% | · | ·
CC(=O)Nc1c(I)cc(I)c(C(=O)O)c1I | · | · | · | 2% | 66* | ·
COc1ccc(-c2cn3c(n2)sc2cc(C(=O)Nc4cccc(OC)c4)ccc23)cc1 | -1% | · | · | · | 11 | ·
c1ccc(N2CCN(Cc3nnc(-c4ccc5c(c4)OCO5)o3)CC2)cc1 | i | · | · | · | 37* | ·
CN(CC(=O)Nc1ccc(OC(F)(F)F)cc1)C(=O)/C=C/c1ccco1 | -2% | · | ? | · | -8 | -12%
COc1cc(/C=c2\sc3n(c2=O)CCCN=3)ccc1O | -12% | ? | -8 | 9% | -7 | -51%
CC(C)CCNC(=O)CN(Cc1ccco1)C(=O)c1snc(C(N)=O)c1N | -24% | ? | -14 | 3% | -5 | 5%
O=c1oc(-c2cccc(Cl)c2)nc2c1cnn2-c1ccccc1 | -25% | 3% | -23 | 6% | -4 | 11%
Cc1cc(C)c(CN2CCN(C(=O)CC[C@H]3O[C@@H](n4ccc(=O)[nH]c4=O)[C@H](O)[C@@H]3O)CC2)c(C)c1 | ? | · | -69* | · | -13 | ·
Cn1nnc(NC(=S)NC(=O)c2cc3ccccc3o2)n1 | -12% | 10% | -2 | 8% | -17 | 10%
CCN1CCN(Cc2ccc(NC(=O)c3ccc(C)c(NC(=O)C(=O)c4c[nH]c5ccccc45)c3)cc2C(F)(F)F)CC1 | -25% | 3% | -72*! | -10% | -13 | -58%
O=C(COC(=O)C1CC1)Nc1ccc(Cl)cn1 | i | · | -4 | · | -2 | -3%
SMILES | PTHR1 agonist | MBNL1 CUG block | D3 antag | CBFb-RUNX1 inh | DRD3 agonist | a7 integrin act
CCCCCCCCNCCS(=O)(=O)NCc1ccccc1OC | i | · | -60* | · | -32 | -38%
O=C(CCCn1c(=S)[nH]c2cc3c(cc2c1=O)OCO3)N1CCN(c2ccc(F)cc2)CC1 | -33% | 0% | 51 | 0% | 36* | -14%
Oc1c(Br)cc(Br)cc1C=NCc1ccc(F)cc1 | -13% | 6% | -67* | -15% | -32 | ?
CC[C@]12c3[nH]c4ccccc4c3CCN1C(=O)C(CC(=O)NCCCOC)C[C@@H]2C(=O)N1CCN(C(=O)C2CC2)CC1 (stereo partly drawn) | i | · | -17 | · | -16 | -2%
COC(=O)[C@@]1(Cc2ccc(F)cc2)[C@@H]2C(=CC(=O)[C@H]2CC(=O)C(=O)N(C)C)CN1C(=O)c1ccccc1 | · | · | · | 3% | · | ·
COc1ccc(CC(=O)NCc2cccc(Cl)c2)cc1S(=O)(=O)N1CCOCC1 | i | · | -25 | · | -2 | -15%
Cc1cccc(Cc2c(C)nc3nc(SCC(=O)NC4CCCCC4)nn3c2C)c1 | -14% | · | · | · | -6 | ·
COc1ccccc1N1CCN(CCCCOc2c(OC)cccc2OC)CC1 | -20% | -10% | -108* | · | -16 | -39%
O=C(COC(=O)C1CC2C=CC1C2)Nc1cccc(S(=O)(=O)N2CCCCC2)c1 (stereo not drawn) | -38% | 4% | 7 | 9% | 31* | -10%
COC(=O)CNC(=O)C1CCCN1C(=O)CNC(=O)OCc1ccccc1 (stereo not drawn) | -4% | -10% | -15 | · | -4 | ?
O=[N+]([O-])c1cc2c(cc1/C=N/n1c(-c3ccccn3)n[nH]c1=S)OCO2 | i | · | -50* | · | -3 | -27%
CN(CC1CCCN(CCc2cccc(C(F)(F)F)c2)C1)C(=O)c1ccco1 (stereo not drawn) | 10% | -6% | -63* | · | -13 | 0%
CCCCC(=O)NC(c1ccc(N(CC)CC)cc1)c1ccc2cccnc2c1O (stereo not drawn) | i | 11% | -4 | · | 32* | 4%
CN(C)CC/C=C1/c2ccc(F)cc2Sc2ccc(Cl)cc21 | 0% | · | -84* | · | -10 | -79%
COc1ccc(C(CNC(=O)c2cccc(NS(=O)(=O)c3ccccc3)c2)N(C)C)cc1 (stereo not drawn) | i | -3% | ? | · | -10 | -5%
CCOC(=O)C1CCCN(C(=O)CN2C(=O)/C(=C/c3ccc(OC)cc3)Oc3ccccc32)C1 (stereo not drawn) | -18% | · | 25 | 13% | -6 | -21%
O=C(Nc1nc(N2C(=O)c3ccccc3C2=O)n(-c2ccccc2)n1)c1ccccc1 | -1% | -8%[11.5 µM] | 42 | 13% | 2 | 0%
O=c1[nH]c(SCc2ccccc2Cl)nc2c1CCC2 | -19% | -3% | 58 | -1% | 18 | -18%
